# Where “and” joins values, the source holds several entries; their conditions need not be identical. Identical values can stand only once. Inconclusive results are not listed. Entries that show only a call come without a potency. Some structures have more than one record in an assay (separate samples or runs), and their calls can disagree. Calls of active or inactive are those of the source. Calls come from the whole dose curve; as a rule, active = well fitted cell-killing curve with a large enough effect in the repeat runs; inconclusive = weak or mixed curves, or effect the other way; inactive = no such curve, though single readings can be large or run the other way.
# Experiment: qHTS assay for identifying genotoxic compounds that show differential cytotoxicity against isogenic chicken DT40 cell lines with known DNA damage response pathways - wild type cell line (AID 743012); note: nearly all actives have a fitted effect of over 60% in size
# Conditions: DT40 wild type chicken cells viability, CellTiter-Glo, 40 h; series mostly up to 68.4 µM
# Summary of the method: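 Endpoint: CellTiter-Glo luminescence, 30 min RT. Cells: wild type DT40, 300/well. Exposure: compounds in DMSO, 40 h, 37 C/5% CO2, after ~0.5 h pre-incubation.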
# Potency is the fitted concentration of half-maximal effect.
row,SMILES,Potency
1,C#C[C@]1(O)CC[C@H]2[C@@H]3CCc4cc(OC)ccc4[C@H]3CC[C@@]21C,5.31 µM (active) and 3.86 µM (active)
2,Nc1ccc(Cl)cc1Cl,inactive
3,C[C@]12CC[C@H]3[C@@H](CCC4=CC(=O)CC[C@@]43C)[C@@H]1CC[C@@H]2C(=O)CO,6.86 µM (active)
4,COc1ccc(OC)c(C(O)CNC(=O)CN)c1 (stereo not drawn),inactive
5,Cc1cccc(C(=O)O)c1,inactive
6,c1ccncc1,inactive
7,Oc1ccc(O)cc1,23.7 µM (active) and 9.63 µM (active) and 61.1 µM (active)
8,CN1C(C(=O)Nc2ccccn2)=C(O)c2ccccc2S1(=O)=O,inactive
9,CC(=O)O[C@]1(C(C)=O)CC[C@H]2[C@@H]3C=C(Cl)C4=CC(=O)[C@@H]5C[C@@H]5[C@]4(C)[C@H]3CC[C@@]21C,13.3 µM (active) and 12.2 µM (active) and 19.3 µM (active)
10,CCCCC(CC)COP(=O)(OCC(CC)CCCC)OCC(CC)CCCC (stereo not drawn),inactive
11,CCC(C)(O)CCCC(C)C (stereo not drawn),inactive
12,OC(CCl)CCl,inactive
13,Nc1ncnc2nc[nH]c12,inactive
14,O=C(c1ccccc1)c1ccc(O)cc1O,inactive
15,Cc1cccc(N(C)C(=S)Oc2ccc3ccccc3c2)c1,inactive and 30.6 µM (active)
16,Cc1c(C(N)=O)cc([N+](=O)[O-])cc1[N+](=O)[O-],inactive
17,Nc1ncn([C@@H]2O[C@H](CO)[C@@H](O)[C@H]2O)c(=O)n1,1.88 µM (active) and 1.54 µM (active)

row,SMILES,Potency
1,C[Si](C)(C)O[Si](C)(C)C,inactive
2,CNCCCC12CCC(c3ccccc31)c1ccccc12,10.6 µM (active) and 6.86 µM (active)
3,c1cc(N(CC2CO2)CC2CO2)ccc1OCC1CO1 (stereo not drawn),687 nM (active) and 306 nM (active)
4,S=C(NC1CCCCC1)NC1CCCCC1,inactive
5,Cc1[nH]c(=O)c(C#N)cc1-c1ccncc1,inactive
6,C#C[C@]1(O)CC[C@H]2[C@@H]3CCC4=Cc5oncc5C[C@]4(C)[C@H]3CC[C@@]21C,9.69 µM (active)
7,OC1CCCCCCCCCCC1,inactive
8,O=C(c1ccc(OCCN2CCCCC2)cc1)c1c(-c2ccc(O)cc2)sc2cc(O)ccc12,3.35 µM (active) and 27.3 µM (active) and 5.45 µM (active)
9,CC(C)OB(OC(C)C)OC(C)C,inactive
10,COC(=O)c1ccccc1,inactive
11,CCCCC/C=C/C=C/C=O,19.3 µM (active)
12,CCC(C)c1ccccc1O (stereo not drawn),inactive
13,CCCCNS(=O)(=O)c1ccccc1,inactive
14,CC(C)CC(C)(O)C#CC(C)(O)CC(C)C (stereo not drawn),inactive
15,O=C1c2cccc(O)c2C(=O)c2c(O)cccc21,inactive
16,O=CCc1ccccc1,inactive
17,COc1cccc2c1C(=O)c1c(O)c3c(c(O)c1C2=O)C[C@@](O)(C(=O)CO)C[C@@H]3O[C@H]1C[C@H](N)[C@H](O)[C@H](C)O1,inactive and 66.8 nM (active) and 24.3 nM (active)

# Experiment: qHTS assay for identifying genotoxic compounds that show differential cytotoxicity against isogenic chicken DT40 cell lines with known DNA damage response pathways - Rev3 mutant cell line (AID 743014); note: nearly all actives have a fitted effect of over 55% in size
# Conditions: chicken DT40 Rev3-/- viability, CellTiter-Glo, 40 h; series mostly up to 68.4 µM
row,SMILES,Potency
1,C#C[C@]1(O)CC[C@H]2[C@@H]3CCc4cc(OC)ccc4[C@H]3CC[C@@]21C,5.96 µM (active) and 4.86 µM (active)
2,CN1C(C(=O)Nc2ccccn2)=C(O)c2ccccc2S1(=O)=O,inactive
3,CC(=O)O[C@]1(C(C)=O)CC[C@H]2[C@@H]3C=C(Cl)C4=CC(=O)[C@@H]5C[C@@H]5[C@]4(C)[C@H]3CC[C@@]21C,21.1 µM (active) and 4.85 µM (active) and 15.4 µM (active)
4,CCC(C)(O)CCCC(C)C (stereo not drawn),inactive
5,OC(CCl)CCl,inactive
6,O=C(/C=C/C=C/c1ccc2c(c1)OCO2)N1CCCCC1,61.3 µM (active)
7,Nc1ncnc2nc[nH]c12,inactive
8,Cc1cccc(N(C)C(=S)Oc2ccc3ccccc3c2)c1,inactive and 43.3 µM (active)
9,Cc1c(C(N)=O)cc([N+](=O)[O-])cc1[N+](=O)[O-],inactive
10,CNCCCC12CCC(c3ccccc31)c1ccccc12,21.1 µM (active) and 12.2 µM (active)
11,c1cc(N(CC2CO2)CC2CO2)ccc1OCC1CO1 (stereo not drawn),10.9 nM (active) and 12.2 nM (active)
12,C#C[C@]1(O)CC[C@H]2[C@@H]3CCC4=Cc5oncc5C[C@]4(C)[C@H]3CC[C@@]21C,inactive and 24.3 µM (active)
13,O=C(c1ccc(OCCN2CCCCC2)cc1)c1c(-c2ccc(O)cc2)sc2cc(O)ccc12,1.06 µM (active) and 612 nM (active) and 686 nM (active)
14,CC(C)OB(OC(C)C)OC(C)C,inactive
15,COC(=O)c1ccccc1,inactive
16,CCCCC/C=C/C=C/C=O,inactive and 21.7 µM (active)
17,COc1ccccc1/C=C/C=O,62.8 µM (active)
18,O=CCc1ccccc1,inactive
19,Cc1ccc(C(=O)c2cc(O)c(O)c([N+](=O)[O-])c2)cc1,inactive and 68.6 µM (active)

# Source: PubChem BioAssay (Tox21)
